The values below come from PubChem BioAssay (Tox21).

Values without a mark were called inactive. Results filed as inconclusive are left out. Activity calls are given as the source filed them. Unless noted, the call rests on the fitted dose curve; in most records, active means well fitted curve in the direction sought with a large enough effect in the repeat runs; inconclusive means weak or mixed curves; inactive means no such curve, though single readings can be large; an effect the other way counts as inactive or inconclusive.

The nature of assay [1]: Human pregnane X receptor (PXR) small molecule agonists, qHTS cell viability counter screen (AID 1346977). Further: nearly all actives have a fitted effect of over 50% in size. The method, boiled down:
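Tox21 qHTS format; PXR-Luc HepG2, 2,000/well, charcoal-stripped FBS 5%. Cpd exposure 24hr. Read: CellTiter-Fluor fluorescence, multiplexed with luciferase.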
A general note: Quantitative high-throughput screening tests each substance at several concentrations.

Assay [2] can be described thus: Caspase-3/7 induction in CHO-K1 cells by small molecules, qHTS assay (AID 1346980). Further: nearly all actives have a fitted effect of over 15% in size. The method, boiled down:
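Luminescent Caspase-Glo 3/7 read (30min, room temperature) quantified apoptosis induction. Cells were wild-type CHO-K1, treated with compound for 17hr at 37 C and 5% CO2.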

A short description of assay [3]: Caspase-3/7 induction in HepG2 cells by small molecules, qHTS cell viability counter screen (AID 1346981). Further: series mostly up to about 92 µM; nearly all actives have a fitted effect of over 30% in size. The method, boiled down:
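Multiplexed with the caspase-3/7 assay: HepG2 cells, 16 hr compound treatment, CellTiter-Fluor viability detection by fluorescence.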

Assay [4] addresses Nuclear receptor subfamily 1 group I member 2 (Homo sapiens) (UniProt O75469). The experiment in a line: Human pregnane X receptor (PXR) small molecule agonists, qHTS assay (AID 1346982). Further: nearly all actives have a fitted effect of over 35% in size. Further: potency means the concentration at half of the fitted maximal effect. The method, boiled down: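 We seeded PXR-Luc HepG2 cells in assay medium containing 5% charcoal-stripped FBS, added compounds 5 hr later, incubated 24 hr, and read luminescence with ONE-Glo reagent.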

The target in assay [5] is Acetylcholinesterase (Homo sapiens) (UniProt P22303). The experiment in a line: Acetylcholinesterase (AChE) small molecule antagonists: colormetric cell-based qHTS assay (AID 1347395; calls by dose curve; further: nearly all actives have a fitted effect of over 30% in size). The method, boiled down: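 AChE inhibition read colorimetrically via DTNB–thiocholine in SH-SY5Y cells. Compound 30 min, substrate 90 min, both 37 C.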
Chain of Acetylcholinesterase (Homo sapiens) (P22303 whole entry, looked up): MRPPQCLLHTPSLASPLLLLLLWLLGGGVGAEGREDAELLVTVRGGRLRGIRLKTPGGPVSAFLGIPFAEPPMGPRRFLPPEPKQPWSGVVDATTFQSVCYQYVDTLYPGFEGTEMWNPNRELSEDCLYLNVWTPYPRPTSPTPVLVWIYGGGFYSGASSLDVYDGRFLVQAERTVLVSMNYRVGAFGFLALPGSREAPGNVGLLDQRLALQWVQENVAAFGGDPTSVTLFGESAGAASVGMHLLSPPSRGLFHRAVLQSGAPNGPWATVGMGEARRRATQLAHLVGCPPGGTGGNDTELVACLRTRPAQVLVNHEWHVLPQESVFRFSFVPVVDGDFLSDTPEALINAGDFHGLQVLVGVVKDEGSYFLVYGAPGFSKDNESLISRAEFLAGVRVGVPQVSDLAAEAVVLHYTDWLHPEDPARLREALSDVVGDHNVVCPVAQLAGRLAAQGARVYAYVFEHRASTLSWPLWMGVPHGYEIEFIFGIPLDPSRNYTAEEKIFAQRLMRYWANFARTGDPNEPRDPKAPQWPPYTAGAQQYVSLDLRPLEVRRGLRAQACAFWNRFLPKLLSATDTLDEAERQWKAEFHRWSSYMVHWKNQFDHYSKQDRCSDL
Assay [6] has the same target. The experiment in a line: Acetylcholinesterase (AChE) small molecule antagonists: enzyme-based qHTS assay (AID 1347397; calls by dose curve; further: nearly all actives have a fitted effect of over 55% in size). The note with it: Potency: AChE enzyme activity inhibition; outcome: AChE enzyme activity inhibition. The method, boiled down: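 rhAChE 50 mU/mL (dispensed) + cpd or DMSO, 30 min RT; add DTNB/acetylthiocholine cocktail, 10 min RT; colorimetric thiocholine readout. qHTS, 1536-well format.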

Assay [7] has the same target. The experiment in a line: Acetylcholinesterase (AChE) small molecule antagonists: fluorescence cell-based qHTS assay (AID 1347398; calls by dose curve; further: nearly all actives have a fitted effect of over 50% in size). As to conditions: Potency: AChE activity; outcome: AChE activity. A digest of the protocol: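 Read-out is Thiolite Green fluorescence at Ex/Em = 490/520 nm, formed by reaction with thiocholine released when cellular AChE in SH-SY5Y cells hydrolyzes acetylthiocholine. Compounds were preincubated 30 min at 37 C before substrate.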

The target is the same in assay [8]. The experiment in a line: Acetylcholinesterase (AChE) small molecule antagonists: enzyme-based qHTS assay with human liver microsomes (AID 1347399; calls by dose curve; further: nearly all actives have a fitted effect of over 60% in size). The note with it: Potency: qHTS inhibition; outcome: qHTS inhibition. The method, boiled down: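 Recombinant human AChE (50 mU/mL in the enzyme mix) and human liver microsomes (0.25 mg/mL final) were preincubated with compound and NADPH (0.25 mg/mL final) for 30 min at 37 C. Acetylthiocholine/DTNB was then added; thiocholine was read colorimetrically after 10 min at room temperature.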

For assay [9], the target named is Cytochrome P450 2C19 (Homo sapiens) (UniProt P33261). Kind of assay: Cytochrome P450 Family 2 Subfamily C Member 19 (CYP2C19) small molecule antagonists: luciferase reporter qHTS assay (AID 1671197). Further: nearly all actives have a fitted effect of over 65% in size. Further: potency means the concentration at half of the fitted maximal effect. A digest of the protocol:
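Enzyme-substrate mix with proluciferin substrate (P450-Glo CYP2C19 system) preincubated with compounds 10 min at room temperature; NADPH regeneration solution added, 37C for 1 h; detection reagent stops reaction, luminescence read after 20 min. Ketoconazole positive control.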
For orientation: Reporter assays use an easily measured gene product as a stand-in for the process of interest.

For assay [10], the target named is Cytochrome P450 2C9 (Homo sapiens) (UniProt P11712). The experiment in a line: Cytochrome P450 Family 2 Subfamily C Member 9 (CYP2C9) small molecule antagonists: luciferase reporter qHTS assay (AID 1671198). Further: nearly all actives have a fitted effect of over 50% in size. Further: potency means the concentration at half of the fitted maximal effect. The method, boiled down: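 Enzyme-substrate mix preincubated with compound 10 min at room temperature; reaction started with NADPH regeneration solution, 1 h 37C. Luminescent luciferin product read after 20 min detection reagent.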
Chain of Cytochrome P450 2C9 (Homo sapiens) (P11712 whole entry, looked up): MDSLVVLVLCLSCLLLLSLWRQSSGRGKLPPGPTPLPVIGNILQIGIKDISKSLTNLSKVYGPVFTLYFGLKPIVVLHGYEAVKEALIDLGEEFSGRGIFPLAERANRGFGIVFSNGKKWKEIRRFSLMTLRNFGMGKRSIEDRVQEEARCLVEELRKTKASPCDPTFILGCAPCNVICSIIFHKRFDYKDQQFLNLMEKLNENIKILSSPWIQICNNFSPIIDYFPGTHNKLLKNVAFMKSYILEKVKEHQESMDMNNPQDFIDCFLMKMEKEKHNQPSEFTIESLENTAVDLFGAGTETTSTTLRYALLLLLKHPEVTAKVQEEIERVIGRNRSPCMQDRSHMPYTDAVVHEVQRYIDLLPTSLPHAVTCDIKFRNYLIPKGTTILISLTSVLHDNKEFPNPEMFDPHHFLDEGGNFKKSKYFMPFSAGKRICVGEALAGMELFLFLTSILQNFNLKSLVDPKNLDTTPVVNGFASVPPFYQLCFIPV

In assay [11] the target is Voltage-gated inwardly rectifying potassium channel KCNH2 (Homo sapiens) (UniProt Q12809). Kind of assay: Human Ether-a-go-go-Related Gene (hERG) channel small molecule antagonists: fluorescence cell-based qHTS assay (AID 1671200). Further: nearly all actives have a fitted effect of over 50% in size. Further: potency means the concentration at half of the fitted maximal effect. A digest of the protocol:
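Kinetic two-minute fluorescence traces, sampled at 1 s, were collected following thallium stimulus of U2OS cells (1000 per well) that had been cultured overnight at 37 C and loaded with FluxOR II.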
For orientation: Block of hERG is tested as a sign of cardiac risk.

Assay [12] has as its target Cytochrome P450 3A4 (Homo sapiens) (UniProt P08684). The experiment in a line: Cytochrome P450 Family 3 Subfamily A Member 4 (CYP3A4) small molecule antagonists: luciferase reporter qHTS assay (AID 1671201). Further: nearly all actives have a fitted effect of over 50% in size. Further: potency means the concentration at half of the fitted maximal effect. A digest of the protocol:
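Proluciferin-to-luciferin conversion by CYP3A4, NADPH-regenerated, 1 h RT; luminescence read as RLU. Ketoconazole as control.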

Assay [13] in a line: Caspase-3/7 induction in HepG2 cells by small molecules, qHTS assay (AID 1346978). Further: nearly all actives have a fitted effect of over 15% in size. The method, boiled down:
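Caspase-3/7 induction was measured by Caspase-Glo 3/7 luminescence (30 min, room temperature) after a 17 hr compound exposure of wild-type HepG2 cells seeded at 2,000 per well and pre-incubated 5 hr.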

The nature of assay [14]: Caspase-3/7 induction in CHO-K1 cells by small molecules, qHTS cell viability counter screen (AID 1346979). Further: nearly all actives have a fitted effect of over 35% in size. A digest of the protocol:
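CellTiter-Fluor viability check, qHTS format: wild-type CHO-K1, 16hr compound treatment, 1hr reagent incubation, fluorescence read.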

Assay [15] concerns the target Cytochrome P450 2D6 (Homo sapiens) (UniProt P10635). Kind of assay: Cytochrome P450 Family 2 Subfamily D Member 6 (CYP2D6) small molecule antagonists: luciferase reporter qHTS assay (AID 1671196). A digest of the protocol: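 Luminescence (RLU), read 20 min after detection reagent, indicated CYP2D6 conversion of proluciferin to luciferin during a 1 h NADPH-dependent reaction at room temperature.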

The target in assay [16] is Cytochrome P450 1A2 (Homo sapiens) (UniProt P05177). Kind of assay: Cytochrome P450 Family 1 Subfamily A Member 2 (CYP1A2) small molecule antagonists: luciferase reporter qHTS assay (AID 1671199). Further: nearly all actives have a fitted effect of over 50% in size. Further: potency means the concentration at half of the fitted maximal effect. The method, boiled down:
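CYP1A2 turnover of a luminogenic substrate was quantified after 1 h with NADPH regeneration at room temperature. Furafylline served as positive control.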

Chain of Cytochrome P450 2D6 (Homo sapiens) (P10635 whole entry, looked up): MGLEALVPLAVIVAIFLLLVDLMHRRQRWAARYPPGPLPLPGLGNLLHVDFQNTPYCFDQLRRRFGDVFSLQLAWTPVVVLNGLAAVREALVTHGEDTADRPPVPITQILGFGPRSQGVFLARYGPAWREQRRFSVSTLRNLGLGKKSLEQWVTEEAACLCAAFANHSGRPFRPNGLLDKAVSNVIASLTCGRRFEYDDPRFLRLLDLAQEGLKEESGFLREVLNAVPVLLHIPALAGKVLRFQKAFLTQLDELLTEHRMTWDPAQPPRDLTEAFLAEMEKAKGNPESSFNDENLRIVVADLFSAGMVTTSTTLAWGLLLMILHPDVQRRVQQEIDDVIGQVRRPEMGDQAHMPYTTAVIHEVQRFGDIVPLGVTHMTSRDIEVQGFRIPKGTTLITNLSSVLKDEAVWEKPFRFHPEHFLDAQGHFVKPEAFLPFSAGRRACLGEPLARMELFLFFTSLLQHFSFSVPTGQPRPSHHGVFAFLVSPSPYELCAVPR
Chain of Cytochrome P450 3A4 (Homo sapiens) (P08684 whole entry, looked up): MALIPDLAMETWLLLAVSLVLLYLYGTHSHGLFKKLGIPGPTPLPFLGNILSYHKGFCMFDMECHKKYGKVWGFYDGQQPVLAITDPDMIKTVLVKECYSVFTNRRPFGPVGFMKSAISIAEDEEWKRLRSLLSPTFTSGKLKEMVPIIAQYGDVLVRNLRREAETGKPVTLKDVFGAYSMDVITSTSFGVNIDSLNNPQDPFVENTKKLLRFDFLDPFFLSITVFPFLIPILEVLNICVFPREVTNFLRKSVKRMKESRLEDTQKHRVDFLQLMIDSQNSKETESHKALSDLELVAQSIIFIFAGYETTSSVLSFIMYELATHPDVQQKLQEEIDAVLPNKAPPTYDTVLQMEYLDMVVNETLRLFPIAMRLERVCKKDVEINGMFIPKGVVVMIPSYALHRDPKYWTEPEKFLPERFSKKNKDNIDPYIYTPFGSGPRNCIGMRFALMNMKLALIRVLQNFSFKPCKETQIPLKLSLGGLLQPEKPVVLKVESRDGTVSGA
Chain of Cytochrome P450 2C19 (Homo sapiens) (P33261 whole entry, looked up): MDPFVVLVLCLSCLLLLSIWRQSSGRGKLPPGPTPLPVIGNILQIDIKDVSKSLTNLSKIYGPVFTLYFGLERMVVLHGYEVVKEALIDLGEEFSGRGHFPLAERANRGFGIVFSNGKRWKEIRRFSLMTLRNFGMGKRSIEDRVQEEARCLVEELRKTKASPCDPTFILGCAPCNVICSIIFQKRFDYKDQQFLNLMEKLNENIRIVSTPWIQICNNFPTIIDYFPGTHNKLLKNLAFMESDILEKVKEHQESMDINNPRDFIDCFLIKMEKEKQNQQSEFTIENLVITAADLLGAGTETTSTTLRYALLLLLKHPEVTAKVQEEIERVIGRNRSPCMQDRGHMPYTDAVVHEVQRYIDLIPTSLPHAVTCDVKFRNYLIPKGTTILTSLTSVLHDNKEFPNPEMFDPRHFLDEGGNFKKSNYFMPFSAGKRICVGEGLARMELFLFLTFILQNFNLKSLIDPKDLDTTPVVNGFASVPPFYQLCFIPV
Chain of Cytochrome P450 1A2 (Homo sapiens) (P05177 whole entry, looked up): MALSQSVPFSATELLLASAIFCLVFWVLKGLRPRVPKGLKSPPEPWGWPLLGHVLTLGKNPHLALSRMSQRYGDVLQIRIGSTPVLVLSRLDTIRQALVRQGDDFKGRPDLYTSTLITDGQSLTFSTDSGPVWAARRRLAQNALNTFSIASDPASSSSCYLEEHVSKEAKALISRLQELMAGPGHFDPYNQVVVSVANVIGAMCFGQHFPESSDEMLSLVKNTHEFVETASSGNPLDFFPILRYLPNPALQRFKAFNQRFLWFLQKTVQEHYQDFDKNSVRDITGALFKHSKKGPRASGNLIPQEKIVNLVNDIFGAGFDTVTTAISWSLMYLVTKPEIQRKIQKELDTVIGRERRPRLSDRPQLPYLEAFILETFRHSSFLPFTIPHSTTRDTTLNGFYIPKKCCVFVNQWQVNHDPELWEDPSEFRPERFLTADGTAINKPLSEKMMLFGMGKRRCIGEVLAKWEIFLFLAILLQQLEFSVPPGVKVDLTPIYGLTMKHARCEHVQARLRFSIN
Chain of Voltage-gated inwardly rectifying potassium channel KCNH2 (Homo sapiens) (Q12809 whole entry, looked up): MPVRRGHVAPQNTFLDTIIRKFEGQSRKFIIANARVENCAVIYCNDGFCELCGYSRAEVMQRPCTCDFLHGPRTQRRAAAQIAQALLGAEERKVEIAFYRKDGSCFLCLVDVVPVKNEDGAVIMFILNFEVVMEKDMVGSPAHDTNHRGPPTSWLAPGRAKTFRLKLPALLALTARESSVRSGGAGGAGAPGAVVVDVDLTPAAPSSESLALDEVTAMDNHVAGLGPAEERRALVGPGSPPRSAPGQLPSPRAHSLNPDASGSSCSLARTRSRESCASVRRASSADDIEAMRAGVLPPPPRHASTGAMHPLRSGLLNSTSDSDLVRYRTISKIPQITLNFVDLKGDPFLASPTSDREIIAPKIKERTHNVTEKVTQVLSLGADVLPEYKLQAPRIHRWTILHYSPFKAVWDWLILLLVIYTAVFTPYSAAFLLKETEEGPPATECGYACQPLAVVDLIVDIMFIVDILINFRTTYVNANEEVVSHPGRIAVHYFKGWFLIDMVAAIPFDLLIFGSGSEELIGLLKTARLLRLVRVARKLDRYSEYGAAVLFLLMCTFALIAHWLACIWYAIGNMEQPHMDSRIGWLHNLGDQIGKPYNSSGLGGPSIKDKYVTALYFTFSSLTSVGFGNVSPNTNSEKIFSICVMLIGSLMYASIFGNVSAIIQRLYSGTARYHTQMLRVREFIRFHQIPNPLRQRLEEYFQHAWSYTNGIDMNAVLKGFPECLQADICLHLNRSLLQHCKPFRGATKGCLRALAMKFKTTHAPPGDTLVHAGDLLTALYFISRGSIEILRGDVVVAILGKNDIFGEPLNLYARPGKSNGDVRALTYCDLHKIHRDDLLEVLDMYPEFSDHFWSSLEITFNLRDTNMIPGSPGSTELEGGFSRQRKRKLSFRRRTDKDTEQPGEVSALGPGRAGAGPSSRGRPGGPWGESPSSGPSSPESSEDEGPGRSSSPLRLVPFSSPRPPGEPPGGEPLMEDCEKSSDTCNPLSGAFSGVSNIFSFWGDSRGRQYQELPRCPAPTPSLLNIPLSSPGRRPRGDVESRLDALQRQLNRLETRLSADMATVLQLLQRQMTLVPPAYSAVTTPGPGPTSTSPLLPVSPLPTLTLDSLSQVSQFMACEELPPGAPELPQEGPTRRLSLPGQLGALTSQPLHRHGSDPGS
Chain of Nuclear receptor subfamily 1 group I member 2 (Homo sapiens) (O75469 whole entry, looked up): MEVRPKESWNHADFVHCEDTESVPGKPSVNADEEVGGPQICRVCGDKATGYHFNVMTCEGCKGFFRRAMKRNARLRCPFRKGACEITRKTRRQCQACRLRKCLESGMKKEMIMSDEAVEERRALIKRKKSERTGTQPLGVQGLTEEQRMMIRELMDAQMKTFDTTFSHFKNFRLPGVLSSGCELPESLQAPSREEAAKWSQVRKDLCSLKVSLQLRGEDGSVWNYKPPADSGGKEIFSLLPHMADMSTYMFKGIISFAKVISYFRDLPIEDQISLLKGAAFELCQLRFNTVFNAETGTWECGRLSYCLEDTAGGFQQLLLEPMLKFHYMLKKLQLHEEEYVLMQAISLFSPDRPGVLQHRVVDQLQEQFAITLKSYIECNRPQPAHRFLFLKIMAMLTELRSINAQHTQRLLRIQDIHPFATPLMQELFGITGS

On to `Cl/C=C/CCl`, for which the Potency result in assay [1], in [3], in assay [4], in assay [5], in assay [6] and in assay [7] was “inactive” in each case. Further, the Potency result in [8], in [9], in [10], in assay [11] and in assay [12] was “inactive” in each case. Also, the outcome in [2] was inactive.
Take `Oc1ccc(Cc2ccc(O)cc2)cc1`: the Potency result in assay [1], in [14], in [3], in assay [5], in [6] and in [7] was “inactive” throughout. In addition, the Potency result in assay [8], in [9], in assay [10], in [11] and in [12] was “inactive” throughout. Further, the result in [13] and in assay [2] was inactive. Further, in assay [4], the Potency was 54.9 µM (active).
`C=CC(=O)OCCN(C)C`: the Potency result in [1], in assay [14], in assay [3], in assay [4], in assay [5] and in assay [6] was “inactive” throughout. For the same compound, the Potency entry in [7], in assay [8], in [15], in assay [10], in assay [16] and in [11] was “inactive” each time. In assay [12], the Potency result was “inactive”. Moreover, the compound was called inactive in assay [13] and in assay [2].
For the compound `C=C(Cl)CSC(=S)N(CC)CC`, the Potency result in [1], in assay [14], in [3], in assay [4], in assay [5] and in [6] was “inactive” each time. Moreover, the Potency result in assay [7] and in assay [8] was “inactive” each time. Moreover, the compound was called inactive in assay [13] and in assay [2]. The Potency in assay [9] was 34.7 µM (active); in assay [10], 38.9 µM (active); in [16] it was 9.77 µM (active); in [11] it was 53.5 µM (active).
Consider `O=C(Cl)/C=C/C(=O)Cl`, for which the Potency entry in assay [1], in [14], in assay [3], in [4], in assay [5] and in assay [6] was “inactive” throughout. In addition, the Potency entry in [7], in assay [8], in [15], in assay [9], in assay [16] and in [11] was “inactive” each time. Also, the Potency entry in assay [12] was “inactive”. Also, the compound was called inactive in assay [13] and in assay [2].
`CC[C@H](N)c1ccccc1`: the Potency entry in [1], in [14], in assay [3], in assay [5], in assay [6] and in assay [7] was “inactive” throughout. For the same compound, the Potency entry in assay [8] and in assay [11] was “inactive” in each case. Further, the result in assay [13] was inactive. In addition, the Potency in assay [9] was 63.3 µM (active); in assay [12], 31.7 µM (active).
`CC(C)(C1CCC(O)CC1)C1CCC(O)CC1` (centres undefined): the Potency result in assay [1], in assay [14], in assay [3], in [5], in [6] and in [7] was “inactive” throughout. The Potency result in assay [8], in assay [15], in assay [16], in assay [11] and in [12] was “inactive” in each case. Moreover, the compound was called inactive in [13]. In addition, the Potency in assay [9] is 71 µM (active).
